Shown are actives, neighbours in structure and some others; about 2.2% of the full set was active somewhere.
TDP43 rescue: qHTS of TDP-43 Inhibitors | TDP-43 expressing yeast growth rescue, BacTiter-Glo, 24 h | Potency, µM (top dose mostly 46.1 µM), usual class: activators | 410,000 tested, 1.8% active; further: nearly all actives have a fitted effect of over 50% in size
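Readout is BacTiter-Glo luminescence of cell growth, so inhibitors register as activators. TDP-43-expressing yeast at OD600=0.02 in galactose medium, after raffinose pregrowth to mid-log, were incubated with compound for 24 hr at 30 deg C.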
FUS suppressor: qHTS for Suppressors of FUS Proteinopathy: Primary screen using FUS-linked yeast assay. S. cerevisiae FUS-expressing, growth rescue, OD600, 24 h. AID 1347120, 2019. 390,000 tested, 0.24% active. Potency, µM (doses to about 76.6 µM), hits mostly activators; further: nearly all actives have a fitted effect of over 55% in size
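Yeast expressing FUS under galactose induction, OD 0.005 in 2% galactose medium; compounds in a dilution series, 24 h at 30C. Growth rescue by absorbance at 600 nm; CP55940 positive control, DMSO negative.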
Abeta yeast res: qHTS for compounds that reverse cellular toxicity of Amyloid beta (A-beta) peptide in yeast: Primary Screen; 410,000 tested, 0.063% active; Potency, µM (top dose mostly 46.1 µM), most hits filed as activators; yeast expressing A-beta42, growth rescue, OD600, 48 h; response scale: 0% DMSO, 100% iron-clioquinol control; further: nearly all actives have a fitted effect of over 55% in size
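Yeast growth medium received pinned compounds, then yeast cells expressing toxic A-beta were added; plates incubated at 30 C for 48 hr. Growth read as absorbance at 600 nm, normalized to DMSO and equimolar FeCl3 plus clioquinol controls.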
Mito fusion act: qHTS Assay for Small Molecule Inhibitors of Mitochondrial Division or Activators of Mitochondrial Fusion | 320,000 tested, 0.23% active | Potency, µM (titrated, usually from 46.1 µM), most hits filed as activators | S. cerevisiae fusion-defective mutant growth rescue, CellTiterGlo 48 h; further: nearly all actives have a fitted effect of over 45% in size
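Compounds are tested for their ability to restore growth of mitochondrial fusion-defective yeast strains at non-permissive 37C in YPEG medium over 48 hours. Viability is quantified by luciferase luminescence.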
aSyn rescue: qHTS of alpha-syn Inhibitors | Yeast expressing alpha-synuclein, growth rescue, BacTiter-Glo, 24 h | Potency, µM (top dose mostly 46.1 µM), most hits filed as activators | 370,000 tested, 0.14% active | AID 652106, 2013; further: nearly all actives have a fitted effect of over 65% in size
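Screening used galactose-induced yeast with toxic alpha-synuclein levels, exposed to compound for 24 hr at 30 deg C. Cell growth, read with BacTiter-Glo luminescence, gave the measured signal.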
A number is an active result; [ ] = another dose, or the depositor's remark. The call rests on the fitted dose curve; in most records, active means well fitted curve in the direction sought with a large enough effect; inconclusive means small, poorly fitted or top-dose-only effect, or another doubt; inactive means no such curve, though single readings can be large; an effect the other way counts as inactive or inconclusive.

Results for Nc1c(C(=O)NCCc2ccccc2)nnn1CC(=O)Nc1ccc(Cl)cc1 ?
TDP43 rescue: inactive; FUS suppressor: inactive; Abeta yeast res: inactive

Results for O=C(NC1CC(=O)N(c2ccccc2)C1)c1ccc(S(=O)(=O)N2CCCCC2)cc1 (stereo not drawn) ?
TDP43 rescue: inactive; FUS suppressor: inactive; Abeta yeast res: inactive

What do the screens show for `O=[N+]([O-])c1nn(-c2ccccc2)n(O)c1=NC1CCN(Cc2ccccc2)CC1`?
TDP43 rescue: inactive; FUS suppressor: inactive; Abeta yeast res: inactive; Mito fusion act: inactive; aSyn rescue: inactive

How did O=C(NCc1ccc(F)cc1)c1cc(C2CCCN(C(=O)CCCc3ccccc3)C2)on1 (stereo not drawn) do in these assays?
TDP43 rescue: 18µM; FUS suppressor: inconclusive; Abeta yeast res: inactive; aSyn rescue: inactive

Results for O=C(NNC(=S)NC(=O)c1ccccc1)c1cccc([N+](=O)[O-])c1 ?
TDP43 rescue: inactive; FUS suppressor: inactive; Abeta yeast res: inconclusive; Mito fusion act: inactive; aSyn rescue: inactive

What do the screens show for `CC(C)(C)C(=O)Nc1nnc(COc2ccc(Cl)cc2)s1`?
TDP43 rescue: 11µM; FUS suppressor: inactive; Abeta yeast res: inconclusive; Mito fusion act: inactive; aSyn rescue: inactive

Results for C=CCc1cccc(CNc2ccc(Br)cc2)c1O ?
TDP43 rescue: 22.4µM; FUS suppressor: inactive; Abeta yeast res: inactive; Mito fusion act: inactive; aSyn rescue: inactive

Results for COc1ccc(C(=O)OCc2cc(=O)n3nc(-c4cccs4)sc3n2)cc1 ?
TDP43 rescue: inactive; FUS suppressor: inactive; Abeta yeast res: inactive

How did O=C(NC(=S)Nc1ncc(Br)cc1Br)c1cncc(Br)c1 do in these assays?
TDP43 rescue: inactive; FUS suppressor: inactive; Abeta yeast res: inactive; Mito fusion act: inactive; aSyn rescue: inactive

What do the screens show for `Cc1ccc(C)c(Cn2c(=O)n(Cc3ccccc3)c(=O)c3c(C)c(C)sc32)c1`?
TDP43 rescue: inactive; FUS suppressor: inactive; Abeta yeast res: inactive

What do the screens show for `CCCCC(=O)NNC(=S)NC(=O)c1ccc([N+](=O)[O-])cc1`?
TDP43 rescue: 20µM; FUS suppressor: inactive; Abeta yeast res: inconclusive; Mito fusion act: inactive; aSyn rescue: 32µM

How did S=C(Nc1ccc2nsnc2c1)NC1CCCCC1 do in these assays?
TDP43 rescue: 13µM; Abeta yeast res: inactive; Mito fusion act: inconclusive; aSyn rescue: inactive

Results for COc1cccc(C(=O)NCCc2csc(-c3ccc(Cl)cc3)n2)c1 ?
TDP43 rescue: 35µM; FUS suppressor: inactive; Abeta yeast res: inactive

What do the screens show for `O=C(c1ccc(N2CCN(C(=O)c3ccc(F)cc3F)CC2)cc1)c1cccc(F)c1`?
TDP43 rescue: 17.8µM; FUS suppressor: inactive; Abeta yeast res: inactive; Mito fusion act: inactive; aSyn rescue: inactive

How did C=C(Cl)COc1ccc2c(CCCC)cc(=O)oc2c1 do in these assays?
TDP43 rescue: inconclusive; FUS suppressor: inactive; Abeta yeast res: inactive; Mito fusion act: inactive; aSyn rescue: inactive

Results for Cc1ccc(C)c(N2CCN(C(=O)c3cccc(-n4c(C)nc5cccnc54)c3)CC2)c1 ?
TDP43 rescue: inactive; FUS suppressor: inconclusive; Abeta yeast res: inactive

How did CCOc1ccc(C(=O)c2cn(CC(=O)Nc3ccc(F)cc3)c3cc4c(cc3c2=O)OCCO4)cc1 do in these assays?
TDP43 rescue: inactive; FUS suppressor: inactive; Abeta yeast res: inactive

Results for COc1ccc(-n2nnnc2C2CCN(S(=O)(=O)c3ccc(NC(C)=O)cc3)CC2)cc1 ?
TDP43 rescue: inactive; FUS suppressor: inactive; Abeta yeast res: inactive

Results for CCOc1ccc(NC2=C(OC)C(=O)c3ccccc3C2=O)cc1 ?
TDP43 rescue: 17.8µM; FUS suppressor: inactive; Abeta yeast res: inactive; Mito fusion act: inactive; aSyn rescue: inactive

What do the screens show for `Cc1ccc(S(=O)(=O)N2CCN(C(=O)COC(=O)c3ccccc3Cl)CC2)c(C)c1`?
TDP43 rescue: 25µM; FUS suppressor: inactive; Abeta yeast res: inactive; Mito fusion act: inactive; aSyn rescue: inactive

How did CCOc1ccccc1NC(=O)CSc1nc2ccccc2nc1Cc1ccc(C)cc1 do in these assays?
TDP43 rescue: 25µM; FUS suppressor: inactive; Abeta yeast res: inactive

Results for COc1ccc(/C=C2/C(=O)ON=C2c2ccccc2)cc1OC ?
TDP43 rescue: inconclusive; FUS suppressor: inactive; Abeta yeast res: inactive; Mito fusion act: inactive; aSyn rescue: 13µM

What do the screens show for `COc1ccc2c(c1)c(=O)c(S(=O)(=O)c1ccc(C)c(C)c1)cn2CC(=O)Nc1ccccc1`?
TDP43 rescue: inactive; FUS suppressor: 13µM; Abeta yeast res: inactive

Results for Cc1cccc(OCc2nnc(SCC(=O)c3ccccc3)o2)c1 ?
TDP43 rescue: 13µM; FUS suppressor: inactive; Abeta yeast res: inactive; Mito fusion act: inactive; aSyn rescue: inactive

Results for O=C1CSC(c2ccccc2F)N1c1cc(Cl)ccc1O (stereo not drawn) ?
TDP43 rescue: inactive; FUS suppressor: inactive; Abeta yeast res: inactive; Mito fusion act: inactive; aSyn rescue: inactive

Results for Cc1ccnc2ccc(F)cc12 ?
aSyn rescue: inactive

How did COc1ccccc1CNC(=O)c1cnc(N2CCCC2)nc1C do in these assays?
TDP43 rescue: inconclusive; FUS suppressor: inactive; Abeta yeast res: inactive

How did CCOc1nc(Nc2ccccc2)nc(OCC)n1 do in these assays?
TDP43 rescue: inconclusive; FUS suppressor: inactive; Abeta yeast res: inactive; Mito fusion act: inactive; aSyn rescue: inactive

How did Nc1cc2c(cc1C(=O)c1cccc(Br)c1)OCCO2 do in these assays?
TDP43 rescue: 14µM; FUS suppressor: inactive; Abeta yeast res: inactive; Mito fusion act: inactive; aSyn rescue: inactive

What do the screens show for `CCOc1ccc(NC(=O)CC2C(=O)N(c3cccc(C)c3)C(=O)N2Cc2cccs2)cc1` (stereo not drawn)?
TDP43 rescue: inactive; FUS suppressor: inactive; Abeta yeast res: inactive

How did CSc1ccc(Cc2ccc(Cl)cc2Cl)nn1 do in these assays?
TDP43 rescue: 11.2µM; FUS suppressor: inactive; Abeta yeast res: inactive; Mito fusion act: inactive; aSyn rescue: inactive

Results for Cc1c(OCC(=O)C(C)(C)C)ccc2c(-c3ccccc3)cc(=O)oc12 ?
TDP43 rescue: 25µM; FUS suppressor: inactive; Abeta yeast res: inconclusive; Mito fusion act: inactive; aSyn rescue: inactive

How did COc1cccc(NC(=O)CN(C)C(=O)c2cccc(NS(=O)(=O)c3ccccc3)c2)c1 do in these assays?
TDP43 rescue: inactive; FUS suppressor: inconclusive; Abeta yeast res: inactive; Mito fusion act: inactive; aSyn rescue: inactive[1.84 µM]

Results for COc1cccc(C(=O)Nc2cccc(-c3cn4c(C)csc4n3)c2)c1OC ?
TDP43 rescue: inconclusive; FUS suppressor: inactive; Abeta yeast res: inactive; aSyn rescue: inactive

Compound activity from PubChem BioAssay.
